# Results published in PubChem BioAssay (NCATS).
# Inconclusive results are not listed. Calls of active or inactive are those of the source. Unless noted, calls follow the shape of the full dose curve.
# Tests used:
# [1] = qHTS for Inhibitors of the Functional Ribonucleoprotein Complex (vRNP) of Lymphocytic Choriomeningitis Arenaviruses (LCMV): Viability assay - alamar blue signal for LCMV Primary Screen (AID 1347085; calls by dose curve; tested in HEK293 reporter line; also: nearly all actives have a fitted effect of over 80% in size; also: potency is read from the fitted curve at half-maximal effect)
# [2] = biological target: Nucleoprotein (Lymphocytic choriomeningitis virus (strain Armstrong)) (UniProt P09992); test: qHTS for Inhibitors of the Functional Ribonucleoprotein Complex (vRNP) of Lymphocytic Choriomeningitis Arenaviruses (LCMV): LCMV Primary Screen - GLuc reporter signal (AID 1347086); also: nearly all actives have a fitted effect of over 70% in size; also: potency is read from the fitted curve at half-maximal effect
# [3] = qHTS for Inhibitors of the Functional Ribonucleoprotein Complex (vRNP) of Lassa (LASV) Arenavirus: Viability assay - alamar blue signal for LASV Primary Screen (AID 1347083; calls by dose curve; tested in HEK293 reporter line; also: potency is read from the fitted curve at half-maximal effect; nearly all actives have a fitted effect of over 80% in size)
# [4] = qHTS of pediatric cancer cell lines to identify multiple opportunities for drug repurposing: Primary screen for DAOY cells (AID 1347090; active = well fitted curve in the direction sought with a large enough effect; an effect the other way counts as inactive or inconclusive; also: potency is read from the fitted curve at half-maximal effect; nearly all actives have a fitted effect of over 55% in size)
# Procedure, shortened: (§1)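 Cell viability, CellTiter-Glo luminescence; 500-1,000 cells/well, 8- or 11-point titration, 48 h compound exposure at 37 degrees C, 5% CO2. Controls: DMSO neutral, bortezomib 2.3 µM final as positive.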
# [5] = qHTS of pediatric cancer cell lines to identify multiple opportunities for drug repurposing: Primary screen for A673 cells (AID 1347092; active = well fitted curve in the direction sought with a large enough effect; an effect the other way counts as inactive or inconclusive; also: potency is read from the fitted curve at half-maximal effect; nearly all actives have a fitted effect of over 45% in size)
# Procedure, shortened: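 Cell viability of A673 measured by CellTiter-Glo ATP luminescence after 48 hours compound exposure. Dilution series spanned 0.78 nM to 46 µM (MIPE, 11-point) or 0.59 nM to 46 µM (NPC, 8-point); bortezomib 2.3 uM positive control.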
# [6] = qHTS of pediatric cancer cell lines to identify multiple opportunities for drug repurposing: Primary screen for SK-N-MC cells (AID 1347093; active = well fitted curve in the direction sought with a large enough effect; an effect the other way counts as inactive or inconclusive; also: potency is read from the fitted curve at half-maximal effect)
# Procedure, shortened: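 Metabolically active cells were quantified by ATP-dependent luminescence (CellTiter-Glo, 15 min at room temperature) following 48 h treatment. Cells had been plated at 500-1,000 per well and settled for 5 h beforehand.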
# [7] = qHTS of pediatric cancer cell lines to identify multiple opportunities for drug repurposing: Primary screen for BT-37 cells (AID 1347094; active = well fitted curve in the direction sought with a large enough effect; an effect the other way counts as inactive or inconclusive; also: potency is read from the fitted curve at half-maximal effect)
# Procedure, shortened: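 Primary screen of approved and investigational compounds on cells in growth media at 37 degrees C, 5% CO2. MIPE set at 11-point and NPC set at 8-point dilutions; viability scored by ATP-based luminescence at 48 hours.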
# [8] = qHTS of pediatric cancer cell lines to identify multiple opportunities for drug repurposing: Primary screen for TC32 cells (AID 1347089; active = well fitted curve in the direction sought with a large enough effect; an effect the other way counts as inactive or inconclusive; also: nearly all actives have a fitted effect of over 60% in size)
# Procedure, shortened: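 Luminescent ATP read-out (CellTiter-Glo) of metabolically active TC32 cells after 48 h exposure. Concentration-response curves came from 11-point (MIPE, 0.78 nM–46 µM) or 8-point (NPC, 0.59 nM–46 µM) primary titrations; follow-up used 11 points.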
# [9] = qHTS of pediatric cancer cell lines to identify multiple opportunities for drug repurposing: Primary screen for SJ-GBM2 cells (AID 1347091; active = well fitted curve in the direction sought with a large enough effect; an effect the other way counts as inactive or inconclusive; also: potency is read from the fitted curve at half-maximal effect)
# Procedure, shortened: as §1
# Nucleoprotein (Lymphocytic choriomeningitis virus (strain Armstrong)), sequence (P09992 whole entry, looked up): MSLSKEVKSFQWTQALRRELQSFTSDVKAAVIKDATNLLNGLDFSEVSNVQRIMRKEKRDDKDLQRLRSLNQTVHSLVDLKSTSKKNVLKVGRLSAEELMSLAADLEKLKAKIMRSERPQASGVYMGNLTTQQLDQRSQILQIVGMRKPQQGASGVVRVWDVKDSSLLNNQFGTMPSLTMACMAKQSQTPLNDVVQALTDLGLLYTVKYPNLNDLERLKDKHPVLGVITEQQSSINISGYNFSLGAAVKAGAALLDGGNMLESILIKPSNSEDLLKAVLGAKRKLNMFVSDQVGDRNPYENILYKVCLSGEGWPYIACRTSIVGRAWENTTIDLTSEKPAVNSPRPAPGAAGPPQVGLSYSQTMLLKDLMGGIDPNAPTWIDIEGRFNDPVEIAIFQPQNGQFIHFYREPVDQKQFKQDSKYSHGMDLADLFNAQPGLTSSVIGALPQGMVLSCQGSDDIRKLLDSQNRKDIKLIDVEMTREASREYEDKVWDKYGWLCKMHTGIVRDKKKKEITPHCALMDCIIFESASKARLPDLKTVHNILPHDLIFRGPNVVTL
structure (smiles),measurement,setting,value
CCc1cc(-c2n[nH]c(C)c2-c2ccc3c(c2)OCCO3)c(O)cc1O,Potency,[1],6.85 µM (active)
COc1cc2ncnc(Nc3ccc(F)c(Cl)c3)c2cc1NC(=O)C=CCN1CCCCC1,Potency,[1],inactive
same,Potency,[2],inactive
Cn1cc(-c2[nH]c3cc(NC(=O)[C@H](N)C4CCCCC4)cc4c3c2C=NNC4=O)cn1,Potency,[3],3.43 µM (active)
same,Potency,[1],4.85 µM (active)
same,Potency,[2],2.73 µM (active)
O=C(O)c1ccc(O)c2ncc(N3CCOCC3)cc12,Potency,[1],48.5 µM (active)
CCCS(=O)(=O)Nc1ccc(F)c(C(=O)c2c[nH]c3ncc(-c4ccc(Cl)cc4)cc23)c1F,Potency,[2],inactive
CN[C@@H](C)C(=O)N[C@H]1CCCC[C@H]2CC[C@@H](C(=O)N[C@@H](c3ccccc3)c3cn(CCCCc4ccc(CCCCn5cc([C@@H](NC(=O)[C@@H]6CC[C@@H]7CCCC[C@H](NC(=O)[C@H](C)NC)C(=O)N76)c6ccccc6)nn5)cc4)nn3)N2C1=O,Potency,[3],19.3 µM (active)
same,Potency,[2],inactive
CN(C)C(=O)c1ccc(S(=O)(=O)c2ccc(NC(=O)[C@@](C)(O)C(F)(F)F)c(Cl)c2)cc1,Potency,[1],inactive
COc1cc2c(cc1OC)CN(CCc1ccc(NC(=O)c3cccc4c(=O)c5cccc(OC)c5[nH]c34)cc1)CC2,Potency,[1],inactive
same,Potency,[2],inactive
CC(C)(C)c1[nH]cnc1C=c1[nH]c(=O)c(=Cc2ccccc2)[nH]c1=O,Potency,[1],0.0079 µM (active)
same,Potency,[2],0.0314 µM (active)
CCCCN1CCC(CNC(=O)c2c3n(c4ccccc24)CCCO3)CC1,Potency,[3],17.2 µM (active)
same,Potency,[1],7.69 µM (active)
same,Potency,[2],4.32 µM (active)
O=C(C=Cc1cccc(S(=O)(=O)Nc2ccccc2)c1)NO,Potency,[3],25 µM (active)
same,Potency,[1],39.5 µM (active)
same,Potency,[2],inactive
CCCCCCCCCCCCCCCC[N+](C)(C)C,Potency,[4],13.3 µM (active)
same,Potency,[5],4.22 µM (active)
same,Potency,[6],5.31 µM (active)
same,Potency,[7],15.5 µM (active)
CN1[C@H]2CC(O)C[C@H]1[C@H]1O[C@H]12 (some centres not stated),Potency,[3],27.3 µM (active)
same,Potency,[8],inactive
same,Potency,[5],18.7 µM (active)
same,Potency,[6],9.35 µM (active)
Cc1c(C(=O)Nc2cccc(C(F)(F)F)c2)cc(-c2ccccc2)n1CCCN1CCOCC1,Potency,[8],inactive
same,Potency,[9],18.7 µM (active)
same,Potency,[5],11.8 µM (active)
same,Potency,[6],13.2 µM (active)
same,Potency,[7],27.3 µM (active)
c1ccc2c(-c3cnn4cc(-c5ccc(N6CCNCC6)cc5)cnc34)ccnc2c1,Potency,[2],inactive
COc1cc2nccc(Oc3ccc(NC(=O)C4(C(=O)Nc5ccc(F)cc5)CC4)cc3)c2cc1OC,Potency,[3],27.3 µM (active)
same,Potency,[2],inactive
Nc1ccc([N+](=O)[O-])cc1O,Potency,[1],inactive
same,Potency,[2],inactive
Cc1cc2c(F)c(Oc3ncnn4cc(OC[C@@H](C)O)c(C)c34)ccc2[nH]1,Potency,[3],24.3 µM (active)
same,Potency,[2],13.7 µM (active)
CC(O)=C(C#N)C(=O)Nc1ccc(C(F)(F)F)cc1,Potency,[2],19.3 µM (active)
